PubChem BioAssay AID2205 (University of Pittsburgh Molecular Library Screening Center, 2009)
In all, about 200,000 compounds went through this assay and about 1,600 (0.8%) were called active.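 Rule for the calls: active = plate Z-score above 3 for both tubulin-high and condensed-nucleus cell shares, with cell loss under 80%, at 10 µM; inactive = the rest, inconclusive results apart.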 For the sample, actives were picked, then their nearest neighbours and some compounds at random.

Assay: tubulin staining increase by stabilizing compounds – imaging, high-content imaging, primary screen (AID 2205);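 for % tubulin-high responders: anti alpha tubulin signal scored within the nucleus-defined area of each cell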;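 for toxicity: 0% = mean cell density of plate MIN control wells and 100% = no cells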
Settings: HeLa tubulin immunostaining HCS, 24 h, at 10 µM; % Hoechst-high responders: measured here: nuclear condensation Hoechst responders, stronger effect = higher value, share of cells brighter than vehicle mean+2SD; % tubulin-high responders: stronger effect = higher value, share of cells brighter than vehicle mean+2SD; toxicity: measured here: cytotoxicity by cell density

| SMILES | % Hoechst-high responders | % tubulin-high responders | toxicity |
| --- | --- | --- | --- |
| CCOc1ccc(C2c3[nH]c4ccccc4c3CCN2Cc2cn(CC)nc2C)cc1 (stereo not drawn) | 3.06% | 2.78% (inactive) | 2.13% |
| CCN(CC)c1ccc(S(=O)(=O)N2CCOCC2)cc1NC(=O)CSc1cccc[n+]1[O-] | 1.88% | 2.6% (inactive) | 2.07% |
| CC(=O)N1C(=O)/C(=C2\SC(=S)N(NC(=O)c3ccc(O)cc3)C2=O)c2ccccc21 | 2.97% | 2.55% (inactive) | 3.4% |
| CC1=C(C(=O)Nc2ccccc2)C(c2ccco2)C(C#N)=C(SCC(N)=O)N1 (stereo not drawn) | 1.48% | 1.69% (inactive) | 9.84% |
| O=C1CC(N2CCN(c3ccc(F)cc3)CC2)C(=O)N1c1ccccc1 (stereo not drawn) | 1.93% | 2.61% (inactive) | 4.03% |
| CCCCN1C(=O)CCC(C(=O)O)C1c1ccc(OC)cc1 (stereo not drawn) | 2.91% | 4.23% (inactive) | 11.7% |
| O=C(NNc1ccccn1)c1ccc(Cl)nc1 | 2.04% | 3.3% (inactive) | 8.78% |
| O=C(CCN1C(=O)/C(=C/c2cccs2)SC1=S)NNC(=O)c1cccc(O)c1 | 1.28% | 1.78% (inactive) | 8.2% |
| O=C(Cc1ccccc1)NC(=S)Nc1ccc(N2CCCCC2)cc1 | 2.7% | 1.21% (inactive) | 5.2% |
| O=[N+]([O-])c1ccc(C=Nc2ccc(Cl)cc2Cl)s1 | 9.57% | 11.5% (active) | 16% |
| COc1ccc(C(=O)CSc2nnc(COc3ccccc3)n2Cc2ccco2)cc1 | 8.33% | 11.9% (inactive) | 4.55% |
| O=C(Nc1ccon1)c1sc2ccccc2c1Cl | 2.6% | 2.29% (inactive) | 5.2% |
| CCOc1cccc(-n2nnnc2-c2ccc(OC)cc2)c1 | 43.4% | 37.6% (active) | 41.8% |
| N/C(=N\OS(=O)(=O)c1cccc([N+](=O)[O-])c1)c1ccncc1 | 2% | 1.6% (inactive) | 1.69% |
| Cc1ccc2nc(-c3ccncc3)cc(C(=O)Nc3ccc(OC(F)F)cc3)c2c1 | 37% | 13.9% (active) | 27.1% |
| c1ccc(C2CNCc3c2ccc2ccccc32)cc1 (stereo not drawn) | 32.1% | 14% (active) | 25.9% |
| COC(=O)c1ccc(CN2CCN(CCCc3ccccc3)C(CCO)C2)cc1 (stereo not drawn) | 1.96% | 3.41% (inactive) | 10.2% |
| CCc1cc2cc(OC)ccc2nc1SCC(=O)Nc1cc(OC)c(OC)cc1C(=O)O | 1.91% | 2.13% (inactive) | 7.82% |
| COc1ccc([N+](=O)[O-])cc1NC(=O)CC1SC(=Nc2cccc(C)c2C)N(/N=C(\C)c2ccc(C)cc2)C1=O (stereo not drawn) | 1.74% | 1.39% (inactive) | 6.54% |
| COC(=O)CSC1=C(C#N)C(c2ccccc2OC)C(C(=O)OC)C(=O)N1 (stereo not drawn) | 1.9% | 3.79% (inactive) | 6.69% |
| O=c1cc(N2CCCCC2)c(-c2ccccc2)nn1Cc1cccc(F)c1 | 0.91% | 7.03% (inactive) | 4.95% |
